Reference: the supplement of paper PMC6555819

Experiments:
Test in all cases: PBM binding z-score (relative to random genomic background probes); higher = stronger binding; sequences stand for … in GC…GCGATTGACAGCGTAGAATGAAGG
[1] = test system: RARb homodimer (NR concentration 270 nM)
How it was run: (§1)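 For binding z-scores, the reference was random background probes on custom Agilent 4×180K protein-binding microarrays. These arrays were incubated 1 h with ligand-free nuclear receptor dimers in PBS pH 7.4, 2% milk, 0.02% Triton X-100, 1 mM DTT, 0.2 mg/mL BSA and 0.4 mg/ml salmon testes DNA. Fluorescence was scanned after antibody detection of each partner (one per run) and regression-normalized.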

[2] = test system: RARg:RXRa (NR concentration 270 nM, RXRa partner concentration 90 nM)
How it was run: as §1

[3] = test system: RARg homodimer (NR concentration 270 nM)
How it was run: as §1

[4] = test system: RXRa DBDmut IVT, anti-RXR (DBD mutation: RXRa K156A/R161A, NR concentration 90 nM)
How it was run: as §1

[5] = test system: RXRa homodimer (NR concentration 180 nM)
How it was run: as §1

[6] = test system: THRa:RXRa (NR concentration 90 nM, RXRa partner concentration 90 nM)
How it was run: as §1

[7] = test system: THRa homodimer (NR concentration 90 nM)
How it was run: as §1

[8] = test system: VDR:RXRa (NR concentration 270 nM, RXRa partner concentration 90 nM)
How it was run: as §1

[9] = test system: VDR homodimer (NR concentration 270 nM)
How it was run: as §1

## ATCTAAAGGTCGACGAGGTGAGTATACACCGTTT
[1]
  PBM binding z-score: 3.05
[2]
  PBM binding z-score: 4.38
[3]
  PBM binding z-score: 4.38
[4]
  PBM binding z-score: 1.52
[5]
  PBM binding z-score: 4.1
[6]
  PBM binding z-score: 3.82
[7]
  PBM binding z-score: 0.836
[8]
  PBM binding z-score: 5.21
[9]
  PBM binding z-score: 1.29

## TCATATAGTTAAATGCTAGGTGAAAGTCCGATCT
[1]
  PBM binding z-score: 0.141
[2]
  PBM binding z-score: 0.1
[3]
  PBM binding z-score: 0.364
[4]
  PBM binding z-score: 1.68
[5]
  PBM binding z-score: 0.476
[6]
  PBM binding z-score: 0.852
[7]
  PBM binding z-score: 0.605
[8]
  PBM binding z-score: 0.952
[9]
  PBM binding z-score: 0.158

## CCTGCTAGGTCATGGTCAACTAATCTACAGTATG
[1]
  PBM binding z-score: 3.37
[2]
  PBM binding z-score: 4.23
[3]
  PBM binding z-score: 5.18
[4]
  PBM binding z-score: 1.75
[5]
  PBM binding z-score: 2.88
[6]
  PBM binding z-score: 3.26
[7]
  PBM binding z-score: 1.41
[8]
  PBM binding z-score: 2
[9]
  PBM binding z-score: 0.335

## AGAACGAGGGCACGCTGAGTGGATAGCAGAGTAG
[1]
  PBM binding z-score: 0.942
[2]
  PBM binding z-score: 1.87
[3]
  PBM binding z-score: 2.16
[4]
  PBM binding z-score: 1.48
[5]
  PBM binding z-score: 1.47
[6]
  PBM binding z-score: 1.66
[7]
  PBM binding z-score: -0.0727
[8]
  PBM binding z-score: 0.617
[9]
  PBM binding z-score: 0.664

## CGTCCAAGGTCAAGGTTAGTGAAAGAGACTCGAA
[1]
  PBM binding z-score: 4.33
[2]
  PBM binding z-score: 5.94
[3]
  PBM binding z-score: 6.75
[4]
  PBM binding z-score: 3.28
[5]
  PBM binding z-score: 5.75
[6]
  PBM binding z-score: 3.98
[7]
  PBM binding z-score: 2.66
[8]
  PBM binding z-score: 3.93
[9]
  PBM binding z-score: 1.85

## AGTCAAAGTTCAGGACGAGGTAACGTCAAGCACG
[1]
  PBM binding z-score: 3.13
[2]
  PBM binding z-score: 4.98
[3]
  PBM binding z-score: 4.9
[4]
  PBM binding z-score: 2.71
[5]
  PBM binding z-score: 3.29
[6]
  PBM binding z-score: 3.98
[7]
  PBM binding z-score: 1.52
[8]
  PBM binding z-score: 3.07
[9]
  PBM binding z-score: 2.33

## CAAACTAGGTCACGAAGGGTCAAAGTCGAATGAC
[1]
  PBM binding z-score: 5.36
[2]
  PBM binding z-score: 7.01
[3]
  PBM binding z-score: 7.66
[4]
  PBM binding z-score: 2.33
[5]
  PBM binding z-score: 7.15
[6]
  PBM binding z-score: 4.95
[7]
  PBM binding z-score: 2
[8]
  PBM binding z-score: 6.99
[9]
  PBM binding z-score: 3.79

## GCAGACAGGTGAAACGCGGGTAACTCAGGGTGGC
[1]
  PBM binding z-score: 0.366
[2]
  PBM binding z-score: 0.785
[3]
  PBM binding z-score: 0.319
[4]
  PBM binding z-score: -0.6
[5]
  PBM binding z-score: 0.631
[6]
  PBM binding z-score: 1.64
[7]
  PBM binding z-score: -0.533
[8]
  PBM binding z-score: -0.339
[9]
  PBM binding z-score: -0.362

## AGAATGAGGTTATACCTAGATCAGGGAAGAAAGT
[1]
  PBM binding z-score: 0.483
[2]
  PBM binding z-score: 1.75
[3]
  PBM binding z-score: 1.14
[4]
  PBM binding z-score: 1.51
[5]
  PBM binding z-score: 2.12
[6]
  PBM binding z-score: 2.05
[7]
  PBM binding z-score: 0.418
[8]
  PBM binding z-score: 1.11
[9]
  PBM binding z-score: 0.345

## CGAACTAGGTCATTGACAGGACAGTGTATAGTAA
[1]
  PBM binding z-score: 2.93
[2]
  PBM binding z-score: 4.51
[3]
  PBM binding z-score: 4.13
[4]
  PBM binding z-score: 2.69
[5]
  PBM binding z-score: 2.38
[6]
  PBM binding z-score: 3.02
[7]
  PBM binding z-score: 0.913
[8]
  PBM binding z-score: 2.05
[9]
  PBM binding z-score: 1.47

## TCTTGTAGATCAACAGGAGGTTAAGACAGATCGA
[1]
  PBM binding z-score: 0.499
[2]
  PBM binding z-score: 0.964
[3]
  PBM binding z-score: 0.323
[4]
  PBM binding z-score: 0.507
[5]
  PBM binding z-score: 0.916
[6]
  PBM binding z-score: 0.703
[7]
  PBM binding z-score: -0.723
[8]
  PBM binding z-score: 0.563
[9]
  PBM binding z-score: -0.102

## ATCTATAGGTAAAGTTCAGTGAAAGATCGATAGA
[1]
  PBM binding z-score: 2.35
[2]
  PBM binding z-score: 2.02
[3]
  PBM binding z-score: 2.38
[4]
  PBM binding z-score: 1.21
[5]
  PBM binding z-score: 1.51
[6]
  PBM binding z-score: 0.707
[7]
  PBM binding z-score: -0.456
[8]
  PBM binding z-score: 1.65
[9]
  PBM binding z-score: 1.95

## ACTATTAGTGGAGACGAGGGCAACCGATAGGTTG
[1]
  PBM binding z-score: 0.803
[2]
  PBM binding z-score: 0.333
[3]
  PBM binding z-score: 0.653
[4]
  PBM binding z-score: 0.323
[5]
  PBM binding z-score: 0.276
[6]
  PBM binding z-score: 1.45
[7]
  PBM binding z-score: -0.218
[8]
  PBM binding z-score: 0.101
[9]
  PBM binding z-score: 0.427

## GCTCGGAGGACAAGGTCAGAGTTTTGTCCGTAGA
[1]
  PBM binding z-score: 3.25
[2]
  PBM binding z-score: 3.1
[3]
  PBM binding z-score: 3.94
[4]
  PBM binding z-score: 0.706
[5]
  PBM binding z-score: 2.55
[6]
  PBM binding z-score: 3.11
[7]
  PBM binding z-score: 1.72
[8]
  PBM binding z-score: 1.65
[9]
  PBM binding z-score: 0.974

## GCGACTGGGGCAAAGCAGGTTACTATAAGGTTGG
[1]
  PBM binding z-score: 0.948
[2]
  PBM binding z-score: 0.427
[3]
  PBM binding z-score: 0.689
[4]
  PBM binding z-score: 0.143
[5]
  PBM binding z-score: 0.276
[6]
  PBM binding z-score: 2.81
[7]
  PBM binding z-score: 0.101
[8]
  PBM binding z-score: 0.0986
[9]
  PBM binding z-score: -0.0549

## CAAACTAGGTCACCGGAAGGTCAAAATCCGCATG
[1]
  PBM binding z-score: 5.17
[2]
  PBM binding z-score: 7.81
[3]
  PBM binding z-score: 7.09
[4]
  PBM binding z-score: 2.39
[5]
  PBM binding z-score: 5.88
[6]
  PBM binding z-score: 4.39
[7]
  PBM binding z-score: 2.94
[8]
  PBM binding z-score: 5.69
[9]
  PBM binding z-score: 3.11

## CCAACTAGGTCAAGAGGTCAAAGTCCGCTTCCCG
[1]
  PBM binding z-score: 5.51
[2]
  PBM binding z-score: 8.12
[3]
  PBM binding z-score: 7.31
[4]
  PBM binding z-score: 2.99
[5]
  PBM binding z-score: 8.12
[6]
  PBM binding z-score: 4.24
[7]
  PBM binding z-score: 2.47
[8]
  PBM binding z-score: 6.1
[9]
  PBM binding z-score: 4.94

## TCTAGTTGGTCACGGAGGTAACACACGACGGGTA
[1]
  PBM binding z-score: 1.39
[2]
  PBM binding z-score: 1.24
[3]
  PBM binding z-score: 1.7
[4]
  PBM binding z-score: 0.681
[5]
  PBM binding z-score: 1.04
[6]
  PBM binding z-score: 1.12
[7]
  PBM binding z-score: 0.797
[8]
  PBM binding z-score: 1.03
[9]
  PBM binding z-score: 0.198

## CAAATTAGGTCAAGAGGTCAAAGTCCGCTTCCCG
[1]
  PBM binding z-score: 5.68
[2]
  PBM binding z-score: 8.43
[3]
  PBM binding z-score: 7.88
[4]
  PBM binding z-score: 3.08
[5]
  PBM binding z-score: 8.85
[6]
  PBM binding z-score: 4.42
[7]
  PBM binding z-score: 2.88
[8]
  PBM binding z-score: 6.35
[9]
  PBM binding z-score: 5.32

## CCTACTGGGGCAAGGTCATTGATCAGTCAAAGCA
[1]
  PBM binding z-score: 3.3
[2]
  PBM binding z-score: 4.12
[3]
  PBM binding z-score: 3.61
[4]
  PBM binding z-score: 1.28
[5]
  PBM binding z-score: 3.54
[6]
  PBM binding z-score: 3.25
[7]
  PBM binding z-score: 1.6
[8]
  PBM binding z-score: 3.59
[9]
  PBM binding z-score: 3.27

## TCATATAGGTAAATGCTTGGTGAAAGTCCGATCT
[1]
  PBM binding z-score: 0.222
[2]
  PBM binding z-score: 0.052
[3]
  PBM binding z-score: 0.0294
[4]
  PBM binding z-score: 1.52
[5]
  PBM binding z-score: 0.692
[6]
  PBM binding z-score: 0.0324
[7]
  PBM binding z-score: 0.34
[8]
  PBM binding z-score: 0.808
[9]
  PBM binding z-score: 0.414

## TAGCCTAGGTCATGGGCCAGTATTCCACGCGAAC
[1]
  PBM binding z-score: 2.79
[2]
  PBM binding z-score: 4.27
[3]
  PBM binding z-score: 4.6
[4]
  PBM binding z-score: 0.71
[5]
  PBM binding z-score: 3.8
[6]
  PBM binding z-score: 2.99
[7]
  PBM binding z-score: 1.33
[8]
  PBM binding z-score: 2.09
[9]
  PBM binding z-score: 0.208

## AGGATGAGGTTACCAAAGATCAGGGAAACGCTTG
[1]
  PBM binding z-score: 1.18
[2]
  PBM binding z-score: 1.94
[3]
  PBM binding z-score: 1.65
[4]
  PBM binding z-score: 0.402
[5]
  PBM binding z-score: 2.51
[6]
  PBM binding z-score: 2.67
[7]
  PBM binding z-score: 1.29
[8]
  PBM binding z-score: 1.45
[9]
  PBM binding z-score: 0.534

## CCTAGCAGGCCACTCTGGGTCACTCAAGGCTTGA
[1]
  PBM binding z-score: 2.05
[2]
  PBM binding z-score: 1.36
[3]
  PBM binding z-score: 1.45
[4]
  PBM binding z-score: 0.0538
[5]
  PBM binding z-score: 0.851
[6]
  PBM binding z-score: 3.4
[7]
  PBM binding z-score: 0.412
[8]
  PBM binding z-score: 0.79
[9]
  PBM binding z-score: 0.081

## CAAACTAGGTCACGAAAGGTCCAAGTCGAATGAC
[1]
  PBM binding z-score: 3.73
[2]
  PBM binding z-score: 5.23
[3]
  PBM binding z-score: 5.73
[4]
  PBM binding z-score: 1.55
[5]
  PBM binding z-score: 4.45
[6]
  PBM binding z-score: 3.87
[7]
  PBM binding z-score: 1.39
[8]
  PBM binding z-score: 3.82
[9]
  PBM binding z-score: 1.55

## CCTACTGGGCCACGAAAGGTCATCGATTCAGTGA
[1]
  PBM binding z-score: 4.88
[2]
  PBM binding z-score: 5.15
[3]
  PBM binding z-score: 4.75
[4]
  PBM binding z-score: 0.398
[5]
  PBM binding z-score: 5.62
[6]
  PBM binding z-score: 4
[7]
  PBM binding z-score: 1.08
[8]
  PBM binding z-score: 4.24
[9]
  PBM binding z-score: 1.56
